Hits are enriched below; roughly 3.5% of the tested compounds scored in any of these assays.
Pf apPOL inh: Pf-apPOL inhibitors, biochemical, fluorescence; Plasmodium falciparum apicoplast DNA polymerase (apPOL); Recombinant Pf-apPOL, molecular beacon fluorescence, 1.5 h; inhibition, % at 10 µM; hit rate 0.25% among 210,000; AID 1794808, 2022
mHTT CaM bind: mutant huntingtin-calmodulin interaction inhibitors – biochemical, AlphaScreen, primary screen; AlphaScreen His-mHTT/GST-CaM binding, luminescence; inhibition, % at 15 µM; AID 1671202, 2021; hit rate 3.6% among 190,000; P42858;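 further: 0% = both proteins with DMSO and 100% = one protein alone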
The depositor's hits bear a star; i = inactive; . = not tested or not shown. No stated cut-off is given here; in the data, active means inhibition above about 50%; inactive means the rest.

SMILES | Pf apPOL inh | mHTT CaM bind
Cc1oc(C2CCN(C(=O)c3ccc(Br)o3)CC2)nc1C(=O)N1CCCC1 | -1.2 | 13.8
CCCN(C(=O)c1coc(=O)c2ccccc12)c1cccc(C)c1 | -0.5 | -1.0
O=C(CN1C(=O)/C(=C/c2ccc(C(F)(F)F)cc2)Sc2ccccc21)NCc1ccccn1 | -7.8 | 32.0
Cc1ccc(C)c(N(C)S(=O)(=O)c2ccc3[nH]cc(C(=O)N4CCCCC4)c(=O)c3c2)c1 | 1.8 | 24.0
O=C(O)C1C2C=CC(C2)C1C(=O)Nc1ncccc1O (stereo not given) | 79.5* | 4.0
CCCn1c(C(=O)NCC2CCCO2)cc2sc(Br)cc21 (stereo not given) | -4.5 | 59.9*
CSc1ccccc1-c1nnc(NC(=O)CCOc2ccccc2)o1 | -0.2 | -1.6
CSc1cccc(NS(=O)(=O)c2ccc(C)cc2)c1 | -2.3 | -4.7
Cc1noc(C)c1C1CCCN1Cc1ccc(OCc2ccccc2)cc1 (stereo not given) | 5.7 | -30.7
O=[N+]([O-])c1ccc2nc(SCc3ccccc3F)sc2c1 | -1.8 | 11.9
Cc1ccc(C(=O)N2CCCC(c3ccnc(Nc4ccccc4)n3)C2)s1 (stereo not given) | -2.3 | 61.4*
CC1CN(C(=O)c2cc(F)cc(F)c2)CC1c1nc(-c2ccncc2)no1 (stereo not given) | 3.5 | -0.2
CCOc1nccnc1NC1CCN(C(=O)c2ccc(C)nc2)CC1 | -7.3 | -1.3
O=C(Nc1ccc2nc(-c3ccco3)c(-c3ccco3)nc2c1)N1CCSCC1 | 2.2 | 83.7*
COc1cccc(-c2cc(C(F)(F)F)nc(-n3nc(OC)c([N+](=O)[O-])c3C)n2)c1 | 0.4 | -3.0
Cc1ccc2[nH]cc(CCN3CC(C(=O)Nc4ccc(C)c(Cl)c4)CC3=O)c2c1 (stereo not given) | -0.8 | 85.8*
COc1ccc(N2CCN(C(=O)c3cn4c(n3)CCCC4)CC2)cc1 | -6.3 | -4.5
O=C(O)c1ccc(Nc2nc(-c3cccnc3)cs2)cc1 | -4.3 | -4.5
Cc1cccc(N2C=C(C(=O)N3CCC(C)CC3)S(=O)(=O)c3ccccc32)c1 | 0.0 | 10.1
O=C(Nc1nccs1)C1CCN(C(=O)C2COc3ccccc3O2)CC1 (stereo not given) | -9.4 | -5.8
COc1ccccc1CC(=O)N1CCCn2nc(-c3ccc(Cl)cc3)cc2C1 | -2.2 | 70.7*
COCCCNC(=O)C(C)C1CCN(C(=O)c2sc(-c3ccc(F)cc3)nc2C)CC1 (stereo not given) | 3.1 | 11.1
Cc1ccc2[nH]c3c(c2c1)CCCC3NC(N)=O (stereo not given) | -9.6 | 29.9
CC1=NN(C(=O)c2cccc([N+](=O)[O-])c2)C(O)(c2ccc(Br)cc2)C1 (stereo not given) | -4.2 | 66.0*
Cc1ccc(-c2cc(C(=O)N3CCN(c4ccccn4)CC3)c(C)[nH]2)cc1 | -1.9 | 77.4*
SMILES | Pf apPOL inh | mHTT CaM bind
Cc1cc(C)c(S(=O)(=O)Nc2ccc3c(c2)CCC(=O)N3)c(C)c1 | -0.1 | 7.5
COc1ccc(NS(=O)(=O)c2ccc(NS(C)(=O)=O)cc2)cc1 | 55.2* | 2.4
Cn1cc(C(=O)N2CCN(c3ccccn3)CC2)c2cccnc21 | -0.2 | -10.5
O=C(Nc1cc(-c2ccco2)nn1-c1cc(C(F)(F)F)cc(C(F)(F)F)c1)C1CCC1 | 90.8* | .
Cc1cccc(OCC(=O)N2CCC(c3cnn(-c4ccc(F)cc4)c3)CC2)c1 | -0.2 | 3.7
O=C(Nc1cccc(F)c1)N1CCn2cccc2C1Cc1ccccc1 (stereo not given) | -1.4 | 6.1
O=C(/C=C/c1ccc(-c2ccccc2)o1)c1cccs1 | 1.4 | 28.4
COc1cccc(NC(=O)N2CCC3(CC2)Nc2cc(F)ccc2-n2cccc23)c1 | -6.3 | 46.6
Cc1ccc(NC(=O)N2CCn3cccc3C2Cc2ccccc2)cc1 (stereo not given) | -3.8 | 10.3
O=C(c1ccc(F)cc1)N1CCCCCC1 | 9.4 | -7.4
COc1ccc(S(=O)(=O)N(CC(=O)Nc2cccc(C)c2C)c2ccc(C)cc2)cc1OC | -4.4 | 16.5
NNc1nc(-c2ccccc2)cs1 | -7.9 | 57.5*
COc1ccc([C@H]2CN(c3ccc(OC)cc3)C(=O)[C@@H]2CC(=O)Nc2ccc(Br)cc2)cc1 | -4.0 | 54.7*
CC(=O)N1CCc2ccccc2C1C(=O)NCc1cccc(F)c1 (stereo not given) | -2.6 | -11.0
Clc1cccc(Nc2nc3nonc3nc2N2CCOCC2)c1 | 1.1 | 38.0
CCn1c(/C=C/c2cccnc2)nc2ccccc2c1=O | -1.7 | 100.0*
O=C(c1cc2ccccc2oc1=O)n1cc([N+](=O)[O-])cn1 | -6.6 | -13.0
O=C1CSC(c2cccc(Br)c2)N1c1ccc(F)c(Cl)c1 (stereo not given) | -0.1 | 8.0
COc1ccc(N2COc3cc4c(cc3C2)OCO4)cc1 | -8.3 | 7.0
COc1cccc(-c2nn(CC(=O)N3CCc4ccccc43)c(=O)c3nc(C)sc23)c1 | -5.2 | -2.0
CC(=O)Nc1ccc(C(=O)NCc2cccc(Cl)c2)c(N2CCOCC2)c1 | -1.9 | 8.8
O=C(Nc1cccc(F)c1)c1cnc(-c2ccc(F)cc2)nc1-c1ccncc1 | 64.2* | 2.8
COCCn1cc2c3c(cccc31)CN(C(=O)c1ccccc1)CC2 | -2.5 | 39.9
COc1ccc(NC(=O)CN2CCN(C3c4ccccc4-c4ccccc43)CC2)cc1 | 2.3 | 55.0*
CCc1nc(-c2cccnc2N2CCCC(C(=O)NCc3ccc(F)cc3)C2)no1 (stereo not given) | -4.9 | 7.0
SMILES | Pf apPOL inh | mHTT CaM bind
COc1ccc2c(c1)-c1c(ssc1=S)C(C)(C)N2 | . | 88.5*
COc1cccc(C(=O)Nc2cc(-c3nc4ccccc4o3)ccc2C)c1 | -4.3 | -4.7
Cc1cccc(C)c1NC(=O)C(NC(=O)c1ccc(=O)[nH]c1)c1ccccc1 (stereo not given) | -4.6 | 6.0
O=C(Nc1ccc(Cl)c(Cl)c1)c1ccc(F)c(S(=O)(=O)NCc2ccco2)c1 | -4.4 | 64.0*
CN(C)c1ccc(NC(=O)c2ccc(Br)cc2)cc1 | 6.9 | 6.7
Cc1cccc(NC(=O)c2ccc(F)cc2)n1 | -5.6 | -5.3
CN(C)CCNC(=O)NCC12CC3CC(C1)CC(c1ccccc1)(C3)C2 | 2.0 | 78.7*
COc1ccc(C2C(C(=O)Nc3ccc(C)cc3C)=C(C)Nc3ncnn32)cc1 (stereo not given) | -3.0 | 8.0
C=CCc1ccc(OCC(=O)NN)c(OC)c1 | -1.0 | -0.9
CC1=NN(c2ccccc2)C(=O)/C1=C/C=C/c1ccccc1 | -1.6 | 71.0*
Fc1ccc(C2CC(c3ccc(Cl)cc3)Nc3ncnn32)cc1 (stereo not given) | 2.9 | 58.0*
O=C1[C@H](Cc2ccccc2)NCCCC[C@@H](c2ccc(Cl)cc2)N1Cc1ccccc1 | -3.8 | 91.1*
Cc1ccccc1CNC(=O)C1(C)CCCN(C(=O)Nc2ccccc2Cl)C1 (stereo not given) | 0.1 | 0.0
COc1ccc(-c2nnc(NC(=O)c3ccc(S(=O)(=O)N(C)C)cc3)o2)cc1 | -1.1 | 30.0

Screening data deposited in PubChem by University of Kansas High Throughput Screening Laboratory.
